The values below come from PubChem BioAssay (NCATS).

Inconclusive results are not listed. Values without a mark were called inactive. The call rests on the fitted dose curve; in most records, active means well fitted inhibition curve with a large enough effect; inconclusive means small, poorly fitted or top-dose-only effect; inactive means flat fitted curve, though single readings scatter.
On the % scale 0 is the no-effect control and ±100 the full control effect.

Chain of Calcium and integrin-binding protein 1 (Homo sapiens) (Q99828 whole entry, looked up): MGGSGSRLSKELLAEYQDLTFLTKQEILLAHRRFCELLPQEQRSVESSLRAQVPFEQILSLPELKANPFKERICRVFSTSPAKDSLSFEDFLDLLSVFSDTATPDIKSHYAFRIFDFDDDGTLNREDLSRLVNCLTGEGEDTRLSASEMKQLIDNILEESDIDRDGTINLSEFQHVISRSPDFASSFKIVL

The assay has as its target Calcium and integrin-binding protein 1 (Homo sapiens) (UniProt Q99828). Put plainly: Primary qHTS for Identification of Calcium Integrin Binding Protein 1 (CIB1) Competitor (AID 1508620). Further: top concentration of the series differs between compounds. The following applies: CIB1-GST / FITC-alphaIIb peptide fluorescence polarization; series mostly up to 114 µM; activity change, negative = inhibition: at the top concentration. A digest of the protocol: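 Fluorescence polarization competition: GST-tagged CIB1 (1 uM final) preincubated with compound 15 min at room temperature, then FITC-labelled alphaIIb peptide (100 nM final) added. After 15 min at room temperature, polarization read at Ex 480/Em 540.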
`Cn1ncc(Cl)c1C1N=C(Nc2nc3ccccc3o2)NC2=C1C(=O)CCC2` (configuration not stated): the “activity change, negative = inhibition” value is -20.8%.

As for `Cc1cc(C)nc(NC(=S)N2CCN(c3ccccc3C#N)CC2)c1`, the “activity change, negative = inhibition” value was -10.5%.

Regarding `NC(=O)C1CCN(c2ncc(-c3cccc(N4CCOCC4)c3)s2)CC1`, the “activity change, negative = inhibition” value is 0.601%.

Regarding `COC(=O)c1ccnc(NCc2ccc(O)c3ncccc23)c1`, the “activity change, negative = inhibition” value was -3.23%.

Turning to `C[C@@H]1CN(S(=O)(=O)c2ccc3c(c2)OCCO3)CCN1S(=O)(=O)c1c(F)cccc1F`, the “activity change, negative = inhibition” value was 0.975%.

Regarding `O=C(OCC#CCSc1nnc(-c2cccc3ccccc23)o1)c1ccc(F)nc1`, the “activity change, negative = inhibition” value is -1.26%.

As for `O=C(OCC#CCSc1nnc(-c2cccc3ccccc23)s1)c1cccs1`, the “activity change, negative = inhibition” value is -10.7%.

Regarding `CCC(C)(CCN1CCOCC1)N(Cc1cc2ccccc2n(C)c1=O)C(=O)C1CCCCC1` (configuration not stated), the “activity change, negative = inhibition” value is 2.28%.

For the compound `O=C(O)c1ccc2c(c1)C(=O)N([C@]1(C(=O)O)CC1c1ccccc1)C2=O` (some centres not stated), the “activity change, negative = inhibition” value is 6.55%.

With `O=C1c2ccccc2C(=O)N1c1ccc2ncccc2c1`, the “activity change, negative = inhibition” value was -0.611%.

In the case of `Cc1ccsc1CNc1ncnc2ccc(-c3c(C)noc3C)cc12`, the “activity change, negative = inhibition” value is 0.78%.

`CS(=O)(=O)c1ccc(C(=O)OCC(=O)N2CCN(C3CCCCC3)CC2)cc1[N+](=O)[O-]`: the “activity change, negative = inhibition” value is -19.2%.

Take `COc1ccc(C(=O)c2ccc(-c3no[n+]([O-])c3C#N)cc2)cc1`: the “activity change, negative = inhibition” value was -2.59%.

Regarding `CCOC(=O)C1CCN(C(=O)C(C)(C)NC(=O)Nc2ccc([N+](=O)[O-])cc2)CC1`, the “activity change, negative = inhibition” value was -18.8%.

For the compound `O=C(NC1CCCc2c1cnn2-c1ccc(F)cc1F)c1ccn[nH]1` (configuration not stated), the “activity change, negative = inhibition” value is 0.937%.

In the case of `Cc1cc(C)nc(NC(=S)N2CCN(c3ncc(Cl)cc3Cl)CC2)c1`, the “activity change, negative = inhibition” value is 1.26%.

On to `Cc1c(-c2ccccc2)no[n+]1[O-]`, for which the “activity change, negative = inhibition” value was 1.51%.
